NR1D1 modulator – modulators of human Rev-erb alpha DNA binding. Rev-erbα–FITC-DNA binding, fluorescence polarization, 90 min. activity, % at 10 µM. 0.79% of 370,000 active;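 active = activity above about 14%, limit read from the data; passing the limit was not always enough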
Target sequence (P20393 whole entry, looked up): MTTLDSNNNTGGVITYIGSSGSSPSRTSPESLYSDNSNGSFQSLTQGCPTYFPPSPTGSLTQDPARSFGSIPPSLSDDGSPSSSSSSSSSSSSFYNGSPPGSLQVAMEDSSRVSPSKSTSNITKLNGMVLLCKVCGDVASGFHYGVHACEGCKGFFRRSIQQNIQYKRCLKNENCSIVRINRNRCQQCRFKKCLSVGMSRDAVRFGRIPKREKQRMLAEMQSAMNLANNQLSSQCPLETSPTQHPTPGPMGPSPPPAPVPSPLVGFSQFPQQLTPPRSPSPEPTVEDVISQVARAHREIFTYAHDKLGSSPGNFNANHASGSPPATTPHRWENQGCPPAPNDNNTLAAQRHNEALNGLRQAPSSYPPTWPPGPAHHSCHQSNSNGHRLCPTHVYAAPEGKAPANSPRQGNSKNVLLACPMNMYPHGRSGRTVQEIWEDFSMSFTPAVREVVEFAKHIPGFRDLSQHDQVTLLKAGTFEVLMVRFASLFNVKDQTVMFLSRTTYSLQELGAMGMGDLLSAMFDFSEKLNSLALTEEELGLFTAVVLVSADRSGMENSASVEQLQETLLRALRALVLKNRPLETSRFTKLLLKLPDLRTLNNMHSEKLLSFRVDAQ
PG9 Ab binder – small molecules binding HIV-1 gp120 antibody PG9 | inhibition, % at 6.7 µM | TR-FRET gp120-PG9 antibody binding | 0.43% of 360,000 active; in the data active = inhibition above about 8.5%
aDG glyco act – alpha-DG glycosylation activation; Pro5-aDG cells, alpha-DG glycosylation AlphaScreen (IIH6); 0% Pro5, 100% B10-LARGE cell signal; activation, % at 10 µM; 0.22% of 360,000 active; AID 624168;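 active = activation of at least 8% versus controls, or a plate z-score of at least 8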;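 also: Pro5 are CHO cells carrying HIG-tagged alpha-DG that lacks glycosylation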
ZTA counter – ZTA (EBV) inhibition in EBNA-1 counter-screen; P03206; ZTA-DNA binding, fluorescence polarization; inhibition, % at 11 µM; 0.15% of 320,000 active; in the data active = inhibition above about 33%
EBNA-1 inh – blocks EBNA-1 binding to DNA; 0.34% of 300,000 active; EBNA-1 DNA binding, fluorescence polarization; inhibition, % at 14.8 µM; in the data active = inhibition above about 28%
NCF1 inh – inhibitors of human p47phox binding | P14598 | inhibition, % at 24.7 µM | p47phox/p22phox peptide binding, fluorescence polarization, 2 h | 0.53% of 220,000 active | AID 1274;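 active = inhibition above about 30%, limit read from the data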
aDG conf – alpha-DG glycosylation activation, confirmation; shares compounds with aDG glyco act; Pro5-aDG cells, IIH6 AlphaLISA; scaled to LARGE-overexpressing B10 cells as 100%; activation, % at 10 µM (by protocol); 17% of 600 active;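 active = activation of at least 7% in one or more replicates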;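 also: cells exposed to compound for two days before detection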
Each line names hits and unclear results; the compound was inactive in the other large screens (follow-up assays come after a bar, where shown). Hits are enriched below; roughly 1.9% of the tested compounds scored in any of these assays.

COC1=CC(=O)C[C@@H](C)C12Oc1c(Cl)c(OC)cc(OC)c1C2=O (stereo not given in full)	none (no result: PG9 Ab binder, aDG glyco act, ZTA counter, EBNA-1 inh, NCF1 inh)
CCOc1ccc2cc(C#N)c(SCC(=O)NC(C)CC)nc2c1 (stereo not given)	none (no result: NR1D1 modulator, PG9 Ab binder, aDG glyco act)
Cc1cccc(NC(=S)NC2CC3CCC(C2)N3Cc2ccco2)c1C (stereo not given)	none
COc1ccc(C(C(=O)Nc2ccc(F)cc2)N2CCN(CC(=O)N3CCCC3)CC2)cc1 (stereo not given)	aDG glyco act 8.6 (no result: ZTA counter, EBNA-1 inh, NCF1 inh) | aDG conf inactive
COc1ccc(/C=C2\N=C(SC)N(c3ccccc3OC)C2=O)cc1	none
Cc1nc2ccc(C(=O)N3CCN(C(=O)C(Cl)Cl)CC3)cc2n1C1CCCC1	none (no result: PG9 Ab binder, aDG glyco act, ZTA counter, EBNA-1 inh, NCF1 inh)
CCN1CCN(c2cc(-c3ccc(F)cc3)c3c(n2)CCCCCC3)CC1	none (no result: PG9 Ab binder, aDG glyco act, ZTA counter, EBNA-1 inh, NCF1 inh)
NNc1nnc2c3cc(F)ccc3n(Cc3ccccc3)c2n1	aDG glyco act 5.1 | aDG conf inactive
CCN1C(=O)[C@H]2[C@@H](c3ccc(-c4cccc(Cl)c4)c(OC)c3)N[C@@](Cc3ccccc3)(C(=O)OC)[C@H]2C1=O	none (no result: NCF1 inh)
N#CCC(=O)Nc1ccc(C(=O)OCC(=O)N=c2sccn2Cc2ccccc2Cl)cc1	aDG glyco act 5.4 (no result: NCF1 inh) | aDG conf inactive
CCN(CC)S(=O)(=O)c1ccc(C)c(NC(=S)N2CCN(c3ccccn3)CC2)c1	none (no result: NCF1 inh)
CCOc1ccc(N2CC(C(=O)N3CCN(c4ccccn4)CC3)CC2=O)cc1 (stereo not given)	aDG glyco act 10 (no result: NCF1 inh) | aDG conf 10
O=C1c2ccccc2C(Nc2ccc(S(=O)(=O)N3CCOCC3)cc2)N1c1cccnc1 (stereo not given)	aDG glyco act 10.2 | aDG conf inactive
COc1ccccc1[C@@H]1C(c2cccc(C)c2)=NN(c2ccc(Br)cc2)[C@H]1C(=O)N1CCOC1=O	aDG glyco act 4.9 (no result: ZTA counter, EBNA-1 inh, NCF1 inh) | aDG conf inactive
c1ccc(OCc2nc(-c3cccs3)no2)cc1	none
Cc1c(C(=O)NCc2cccc(Cl)c2)sc(=O)n1Cc1cccc(F)c1	aDG glyco act 6.8 (no result: ZTA counter, EBNA-1 inh, NCF1 inh) | aDG conf inactive
Cc1cc(OC(C)C(=O)NCCN2CCOCC2)c2c(C)cc(=O)oc2c1 (stereo not given)	aDG glyco act 8.3 (no result: NCF1 inh) | aDG conf inactive
COc1cc2ccccc2cc1C(=O)Nc1nccs1	aDG glyco act 4.0 (no result: NCF1 inh) | aDG conf inactive
COC(=O)C1CN(Cc2ccccc2)CCS(=O)(=O)N1Cc1ccc(C)cc1 (stereo not given)	none (no result: PG9 Ab binder, aDG glyco act, ZTA counter, EBNA-1 inh, NCF1 inh)
Cc1ccc(NC(=O)c2cc(-c3ccc4c(c3)OCO4)on2)cc1	none (no result: NCF1 inh)
COc1ccc(-c2ccc3c(c2)S(=O)(=O)c2cccc(C(=O)NC4CC4)c2C3=O)cc1OC	none (no result: EBNA-1 inh, NCF1 inh)
CCOC(=O)CSc1nc2ccccc2c(=O)n1-c1ccc(C(=O)NCCOC)cc1	none
N#C[C@@H]1N[C@H](CO)[C@@H]1c1ccccc1	none (no result: PG9 Ab binder, aDG glyco act, ZTA counter, EBNA-1 inh, NCF1 inh)
COc1ccc(-c2ccc3c(c2)S(=O)(=O)c2cccc(C(=O)NC4CCCCC4)c2C3=O)cc1OC	aDG glyco act 71 (no result: NR1D1 modulator, PG9 Ab binder, EBNA-1 inh, NCF1 inh) | aDG conf inactive
COc1ccc(NC(=O)C2CC(=O)N=C(N)S2)cc1 (stereo not given)	aDG glyco act 12 | aDG conf inactive
COc1ccc(C)cc1NC(=O)c1nn(-c2ccccc2)cc1OC	aDG glyco act 2.5 (no result: NCF1 inh) | aDG conf inactive
Cc1nc(CCNC(=O)Cc2ccc(Cl)cc2)cs1	aDG glyco act 8.7 | aDG conf inactive
O=C(Nc1ccc(Cl)cc1Cl)O[C@@H]1CC[C@@]23CCCN2C(=O)CCC[C@H]3C1	none (no result: PG9 Ab binder, aDG glyco act, ZTA counter, EBNA-1 inh, NCF1 inh)
Cc1ccccc1Cn1c(C)nc2ccccc21	aDG glyco act 3.3 (no result: NCF1 inh) | aDG conf inactive
CCOC1=C2CN(S(=O)(=O)c3ccc(C)cc3)[C@H](c3ccccc3)C[C@@H]2N(S(=O)(=O)c2ccc(C)cc2)[C@H](c2ccccc2)C1	aDG glyco act 6.8 (no result: ZTA counter, EBNA-1 inh, NCF1 inh) | aDG conf inactive
CC(C)COc1cccc(C(=O)NNC(=O)C2COc3ccccc3O2)c1 (stereo not given)	aDG glyco act 6.2 (no result: NCF1 inh) | aDG conf inactive
Cc1nnc(C)n1N=Cc1ccc(O)cc1O	none (no result: PG9 Ab binder, aDG glyco act, ZTA counter, EBNA-1 inh, NCF1 inh)
CC1CCCC(C)N1C(=O)CSc1nnnn1Cc1ccccc1 (stereo not given)	aDG glyco act 5.6 | aDG conf inactive

Screens deposited in PubChem BioAssay by several laboratories.
